The list is not random: actives were taken first. Their share in the collection is about 2.1%.
FUS yeast rescue: FUS proteinopathy suppression in yeast; 0.24% of 390,000 active; S. cerevisiae FUS-expressing, growth rescue, OD600, 24 h; Potency, µM (top dose mostly 76.6 µM), usual class: activators;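 further: plate controls were DMSO vehicle for no effect and reference control for full effect; nearly all actives have a fitted effect of over 55% in size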
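Yeast FUS proteinopathy model; galactose-induced FUS (2%), starting OD 0.005. Cpds in dilution series, 24hr, 30C, 99% humidity. Abs 600 nm growth. Pos ctrl CP55940 (top 92uM final); neg ctrl DMSO.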
TDP-43 yeast inh: inhibitors of TDP-43 toxicity in yeast. 1.8% of 410,000 active. AID 652104. Potency, µM (highest dose often 46.1 µM), for the others: top-dose growth rescue (activation), most hits filed as activators. TDP-43 expressing yeast growth rescue, BacTiter-Glo, 24 h; further: % of control where 0% means no effect; nearly all actives have a fitted effect of over 50% in size
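Cell-based yeast growth screen: TDP-43 expression induced in galactose, inoculum OD600=0.02 after raffinose pregrowth to mid-log. Read-out BacTiter-Glo luminescence at 24 hr, 30 deg C; inhibition of toxicity seen as signal increase.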
aSyn rescue: rescues yeast growth from alpha-synuclein toxicity; Potency, µM (top dose mostly 46.1 µM), for inactives: at the highest dose growth rescue (activation), usual class: activators; 0.14% of 370,000 active; AID 652106; Yeast expressing alpha-synuclein, growth rescue, BacTiter-Glo, 24 h; further: % of control where 0% means no effect; nearly all actives have a fitted effect of over 65% in size
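Galactose-induced alpha-syn yeast (OD600=0.02, raffinose-pregrown) + pinned cpd, 24 hr, 30 deg C; growth by BacTiter-Glo luminescence. Growth restoration scores as activation.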
Abeta yeast res: restores growth of yeast expressing A-beta42 peptide. yeast expressing A-beta42, growth rescue, OD600, 48 h; response scale: 0% DMSO, 100% iron-clioquinol control. Potency, µM (doses to about 46.1 µM), hits mostly activators. 0.063% of 410,000 active; further: nearly all actives have a fitted effect of over 55% in size
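Growth rescue measured by 600 nm absorbance after 48 h yeast culture at 30 C with compound. Values normalized between DMSO and an equimolar ferric chloride plus clioquinol control.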
* hit, by the source's call; i = inactive; ? = inconclusive; . = no result shown; [ ] = remark or other dose. The call rests on the fitted dose curve; in most records, active means well fitted curve in the direction sought with a large enough effect; inconclusive means small, poorly fitted or top-dose-only effect, or another doubt; inactive means no such curve, though single readings can be large; an effect the other way counts as inactive or inconclusive. Potency means the concentration at half of the fitted maximal effect.

SMILES	FUS yeast rescue	TDP-43 yeast inh	aSyn rescue	Abeta yeast res
CN1/C(=C/C(=S)NC(=O)C2CCC2)C(C)(C)c2ccccc21	i	?	-8%	?
C[C@]12c3[nH]c4ccc(Cl)cc4c3CCN1C(=O)[C@@H](CC(=O)NCC13CC4CC(CC(C4)C1)C3)C[C@@H]2C(=O)N1CCCCC1	i	19%	16µM*	i
COc1ccccc1CNc1nc(Oc2cccc(F)c2)c2sccc2n1	?	35µM*	8%	i
CCN(Cc1nc2ccccc2c(=O)[nH]1)C(=O)c1cc(C2CC2)nn1-c1ccccc1	i	?	-2%	i
Cc1ccccc1-c1noc(CSc2nnc(-c3ccncc3)n2-c2ccc(F)cc2)n1	i	3%[9.22 µM]	.	?
Cc1ccc(Cl)cc1N1CCN(C(=O)c2ccc(CS(=O)(=O)c3ccc(Br)cc3)o2)CC1	22µM*	-13%	.	i
N#Cc1c(N2CCSCC2)nsc1-c1ccccc1Cl	i	10µM*	-14%	i
CC1CCc2nc(NC(=O)C3CC3)sc2C1 (stereo unspecified)	i	14%	-9%	i
COc1ccccc1CCNC(=O)c1ccc(Br)s1	i	14µM*	12%	i
CCC(C(=O)Nc1nc(C)c(C)s1)c1ccccc1 (stereo unspecified)	i	18µM*	-2%	?
Cc1cc(C)nc(N(C#N)Cc2cccc(Cl)c2)n1	i	?	13%	i
CCCCCCCC(=O)N/N=C/c1ccc([N+](=O)[O-])o1	i	20µM*	4%	i
COc1ccc(S(=O)(=O)Nc2cccc3ccccc23)cc1	.	.	19%	.
CCOC(=O)N1CCN(c2c(Nc3cc(C)[nH]n3)c(=O)c2=O)CC1	i	9%	3%	i
Brc1ccc(CSc2ccc3nnc(-c4cccnc4)n3n2)cc1	i	16µM*	1%	i
Cc1noc(C)c1COc1ccc(C(=O)OCC(=O)NC(=O)C2COc3ccccc3O2)cc1 (stereo unspecified)	.	4%	1%	i
COc1ccc(C(O)c2nc(-c3ccccc3)cs2)cc1 (stereo unspecified)	i	35µM*	20%	?
O=c1c2ccccc2nnn1Cc1cccc2ccccc12	i	13µM*	-1%	?
COc1ccc(NC(=O)N2CCN(S(=O)(=O)c3ccc4c(ccn4C)c3)CC2)c(OC)c1	13µM*	0%	2%	i
C=C1CCN(C(C)C(=O)OC)S(=O)(=O)c2ccccc21 (stereo unspecified)	i	24%	6%	i
COc1ccccc1N1CCN(S(=O)(=O)c2ccc(-c3ccno3)cc2OC)CC1	i	13µM*	.	i
CCOC(=O)CSc1nc2sc(C)c(C)c2c(=O)n1C	i	11µM*	0%	i
C=CCNC(=S)NC(=O)c1ccc(C)c(Br)c1	i	?	-1%	10µM*
CCOc1ccc(-n2c(C)cc(C(=O)CCl)c2C)cc1	i	8.9µM*	-22%	i
CC1CCCC(C)N1CC(O)Cn1c2ccccc2c2ccccc21 (stereo unspecified)	i	11µM*	6%	i
SMILES	FUS yeast rescue	TDP-43 yeast inh	aSyn rescue	Abeta yeast res
Oc1c(N=Nc2nn[nH]n2)ccc2ccccc12	?	35µM*	-26%	i
Cn1c(COc2ccc(Cl)cc2)nnc1SCc1ncc(-c2ccccc2)o1	?	22µM*	?	i
COCCCNC(=O)CCn1c(=O)c2ccccc2n(CC(=O)Nc2cc(Cl)ccc2C)c1=O	i	12%	-7%	i
Cc1cccc(C(=O)NCC(c2ccc3c(c2)OCO3)N2CCN(c3ccccc3F)CC2)c1 (stereo unspecified)	i	-3%	.	i
C[C@H]1CN([C@@H](C)CO)S(=O)(=O)c2ccc(/C=C/c3ccccc3)cc2O[C@H]1CN(C)C(=O)NC1CCCCC1	11µM*	18%	7%	i
Cc1ccc2c(CSc3nncn3C)cc(=O)oc2c1C	i	3%	0%	i
CN(c1ncnc(N)c1[N+](=O)[O-])C1CCS(=O)(=O)C1 (stereo unspecified)	i	2%	-4%	i
O=C(O)c1ccc(N/N=C/C(Br)=C/c2ccccc2)cc1	i	11µM*	-30%	i
COCC(C)N1CCC(Oc2ccc(C(=O)NCc3ccccn3)cc2)CC1 (stereo unspecified)	.	-7%	-9%	i
COc1ccc(C(=O)C(=O)N2CCC(c3ccccc3)CC2)cn1	i	27%	16µM*	i
CCc1noc(C)c1C(=O)Nc1nc(-c2cccs2)cs1	i	13µM*	-10%	i
COc1cc(NC(=O)C(=O)NCCN(C)C)c(OC)cc1Cl	i	-29%	-4%	i
Cc1cn([C@H](C(=O)NCCCCCCCCCCC(=O)N2CCNCC2)[C@@H](C)O)nn1	i	-22%	16%	i
Cn1nccc1C(=O)N1CCN(c2cccc(Cl)c2)CC1	i	22%	5%	i
CCCS(=O)(=O)c1c(S(=O)(=O)CCC)c2cc(C(C)(C)C)ccn2c1C(=O)c1ccccc1	18µM*	-8%	.	i
CC(C)Cn1c(SCC(=O)N2CCc3ccccc3C2)nc(O)cc1=O	i	1%	2%	i
Cc1nnc(SCC(=O)Nc2ccc(S(=O)(=O)N3CCCCC3)cc2)s1	.	9%	-6%	i
OC(c1ccc(F)cc1)c1nc(-c2ccncc2)cs1 (stereo unspecified)	i	9%	0%	i
O=C(Nc1ccccc1)C1=C[C@H](c2coc3ccccc3c2=O)C[C@H](OCc2ccc(CO)cc2)O1	?	20µM*	1%	i
CCOc1cc(C2C(C(=O)N3CCCCC3)=C(C)NC3=C2C(=O)CC(C)(C)C3)ccc1O (stereo unspecified)	i	23%	0%	i
CN(C)c1cc(-c2ccc(C#N)cc2)oc(=O)c1Cl	i	30%	-5%	i
Cc1cccc(C)c1Nc1nnc(SCC(=O)Nc2cc(S(=O)(=O)N3CCCCC3)ccc2Cl)s1	.	-15%	-2%	i

Screening results (PubChem)
